Assay results as given in paper PMC6919601, “Identification of Plasmodium dipeptidyl aminopeptidase allosteric inhibitors by high throughput screening” (PLoS ONE, 2019).
About 230 (0.21%) of roughly 110,000 compounds showed an effect of 50% or more. Many of the other results were omitted from the sample, so strong results are more common in it than they were.

What follows are compounds tested against DPAP1 (Plasmodium falciparum, UniProt Q8IIJ9) (assay: primary screen, percent inhibition; read by cleavage of a fluorogenic dipeptide substrate; higher = more effect of the substance).
Parameters: species or system P. falciparum D10 trophozoite lysates; single well
Experimental: HTS was performed in black 384-well plates. The first and last two columns of each plate contained our negative (DMSO) and positive (10 μM JCP410) controls, and the 20 central columns the test compounds at 10 μM. Compounds were first diluted 50-fold into assay buffer (50 mM sodium acetate, 5 mM MgCl2, 10 mM β-mercaptoethanol, and 0.1% CHAPS, pH 5.5) from a 10 mM DMSO stock plates. One microliter of this 200 μM intermediate stock plate was dispensed into the assay plate. […] After 30 min, the reaction was quenched with 20 μL of 0.5 M acetic acid, and the fluorescent intensity measured at 523 nm (λex = 492 nm) using an Analyst HT multimode plate reader (Molecular Devices).
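Also: 30 min substrate incubation versus DMSO and 10 µM JCP410 controls.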

Sequence of DPAP1 (Q8IIJ9 whole entry, looked up): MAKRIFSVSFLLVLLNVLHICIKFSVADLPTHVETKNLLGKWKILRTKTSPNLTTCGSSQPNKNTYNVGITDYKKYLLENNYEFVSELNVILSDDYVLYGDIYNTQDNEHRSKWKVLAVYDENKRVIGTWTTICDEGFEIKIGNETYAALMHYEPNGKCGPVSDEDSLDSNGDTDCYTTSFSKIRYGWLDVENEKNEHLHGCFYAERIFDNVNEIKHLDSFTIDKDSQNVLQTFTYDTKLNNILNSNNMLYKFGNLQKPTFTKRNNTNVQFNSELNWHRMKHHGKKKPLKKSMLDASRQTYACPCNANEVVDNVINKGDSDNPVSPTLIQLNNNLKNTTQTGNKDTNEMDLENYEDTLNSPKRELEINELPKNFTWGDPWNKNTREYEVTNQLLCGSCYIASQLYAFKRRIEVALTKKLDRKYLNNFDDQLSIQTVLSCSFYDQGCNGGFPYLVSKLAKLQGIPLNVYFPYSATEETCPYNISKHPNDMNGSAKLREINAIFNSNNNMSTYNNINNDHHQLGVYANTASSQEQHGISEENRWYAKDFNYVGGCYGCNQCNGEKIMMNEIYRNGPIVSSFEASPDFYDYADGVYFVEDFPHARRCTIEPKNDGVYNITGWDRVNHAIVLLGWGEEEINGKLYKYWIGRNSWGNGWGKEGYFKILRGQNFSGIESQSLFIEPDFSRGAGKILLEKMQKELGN

Structure (SMILES)	% Inhibition @ 10 uM
COc1ccc(/C=C(\C#N)C(N)=S)cc1	-2.51%
Cc1ccc(C(=O)NC2(C(F)(F)F)C(=O)Nc3c2c(=O)[nH]c(=O)n3-c2ccc(Cl)cc2)cc1 (stereo not shown)	-3.39%
CCCOc1ccc(CN(C(=O)c2nc(SC)ncc2Cl)C2CCS(=O)(=O)C2)cc1 (stereo not shown)	-4.64%
CCOC(=O)c1c(C)nc(S)c(C#N)c1-c1ccccc1	57.1%
CC(C)c1nc2ccccc2n1Cc1ccccc1F	1.12%
CCOc1ccc(S(=O)(=O)N2CCSC2c2ccc(OC)c(OC)c2)cc1 (stereo not shown)	25.4%
O=C(NCC1CCCO1)C1CCC(CNS(=O)(=O)c2cccc3nsnc23)CC1 (stereo not shown)	4.54%
COc1ccc(CC(=O)Nc2sc3c(c2C(N)=O)CCCC3)cc1	2.13%
CCOC(=O)C1=C(CN2CCN(C(=O)OCC)CC2)NC(=O)NC1c1cccs1 (stereo not shown)	-3.36%
CC(=O)C1=C(C)OC(N)=C(C#N)C1c1cc2c(cc1[N+](=O)[O-])OCO2 (stereo not shown)	-1.29%
Cc1ccc(-c2nc(CSCC(=O)Nc3cc(C)on3)c(C)o2)cc1	-2.14%
COc1cc(C(=O)NCc2nnc(SCC(=O)NC3CCCCC3)o2)cc(OC)c1OC	1.64%
O=C(/C=C/c1ccco1)c1ccc(F)cc1	14.1%
C#CCN1C(=O)C(O)(CC(=O)c2ccc3ccccc3c2)c2ccccc21 (stereo not shown)	-20.7%
N#Cc1sc2nc(-c3cccs3)cc(C(F)(F)F)c2c1N	-2.32%
COc1ccc2nc3sc(C(=O)N4CCC5(CC4)OCCO5)cc3cc2c1	-4.16%
Nc1nc(S)nc2sc3c(c12)CCN(Cc1ccccc1)C3	54.1%
Cc1cc(C(F)(F)F)nn1CC(=O)Nc1sc2c(c1C(N)=O)CCCCC2	54.5%
O=C(CCc1nnc2n(CCc3ccccc3)c(=O)c3ccccc3n12)N1CCOCC1	0.981%
N#Cc1c(-c2ccc(F)cc2)cc(C2CC2)nc1S	4.63%
O=[N+]([O-])c1ccc(CSc2ccc(Cl)cc2)cc1	2.22%
O=C(CSc1ccc(-c2cccs2)nn1)N1CCOCC1	5.85%
Cc1cc(C)c(S(=O)(=O)N2CCN(c3ccc(F)cc3)CC2)c(C)c1	-6.86%
CC(=O)C1=C(C)OC(N)=C(C#N)C1c1ccccc1[N+](=O)[O-] (stereo not shown)	-1.29%
CCCCOC1CS(=O)(=O)CC1OCCCC (stereo not shown)	-5.28%
CN(Cc1ccccc1)C(=O)c1noc2c1COc1ccccc1-2	7.85%

Structure (SMILES)	% Inhibition @ 10 uM
Cc1cc(C)c(C#N)c(SCc2ccccc2)n1	-0.305%
CN1CSC2=C(C#N)C(c3ccccc3)CC(=O)N2C1 (stereo not shown)	32.9%
Cc1cc(/C=C2/C(=N)N3C(=NC2=O)SN=C3S(=O)(=O)C(C)C)c(C)n1Cc1ccccc1	-7.21%
CCc1nn(-c2cc(Oc3ccccc3)ncn2)c(N)c1C(N)=O	0.686%
CC1(C)Cc2c(c(N3CCOCC3)nc3sc(C(=O)N4CCCCC4)c(N)c23)CO1	3.93%
Cc1cc2c(c(S)n1)C(=O)O/C2=C\c1c[nH]nc1-c1cccs1	43.6%
COc1ccccc1-c1nnc2sc(/C=C/c3ccccc3)nn12	6.01%
COc1ccc(-n2c(SCC(=O)N3CCOCC3)nc3sc4c(c3c2=O)CCC4)cc1	9.91%
CC(=O)c1ccc(NC(=O)C(C)Oc2ccccc2C)cc1 (stereo not shown)	-5.92%
CC1=CC2=NC(=O)/C(=C\c3ccc(OCc4ccccc4C)cc3)C(=N)N2O1	3.63%
CCOC(=O)c1sc(-c2ccccc2)nc1-c1ccc([N+](=O)[O-])cc1	2.86%
N#CC1=C(N)SC(N)=C(C#N)C1c1ccco1	51.4%
CN(Cc1ccccc1)C(=O)c1ccc(C(C)(C)C)cc1	8.01%
COc1ccccc1-n1cc(-c2ccccc2)nc1S	58.6%
C=CCSc1nnc(NC(=O)Cc2coc3ccc(C)cc23)s1	1%
O=C(NCc1ccc(F)cc1)c1noc2c1COc1ccccc1-2	69.7%
NC(=O)/C=C/C(=O)Nc1ccccc1	-3.13%
c1ccc(C2CCC(NCc3ccncc3)CC2)cc1 (stereo not shown)	97.8%
CCOC(=O)c1sc2nc(N3CCOCC3)c3c(c2c1N)CCCC3	-2.87%
CCCCn1c2ccc(C)cc2c2nnc(S)nc21	61%
CCc1ccc(C2CC(=O)N3CN(Cc4ccccc4)CSC3=C2C#N)cc1 (stereo not shown)	39.2%
CCn1c(C)cc(/C=C2\NC(=O)N(CC(=O)Nc3ccc(F)cc3)C2=O)c1C	0.528%
COC(=O)C(O)(c1ccc(N)cc1)C(F)(F)F (stereo not shown)	0.937%
COc1ccc(Br)cc1C1CC(=O)N2CN(Cc3ccco3)CSC2=C1C#N (stereo not shown)	60.5%
C=CCOc1ccc(C2c3c(oc4ccccc4c3=O)C(=O)N2c2nc(C)c(C(=O)OC)s2)cc1 (stereo not shown)	3.12%
CCOC(=O)N1CCN(C(=O)Cc2c(C(=O)O)n(C)c3ccccc23)CC1	2.84%

Structure (SMILES)	% Inhibition @ 10 uM
N#CNC(=N)CSc1nc(-c2ccccc2)cc(C(F)(F)F)c1C#N	0.0719%
CCc1ccc(C2CC(=O)N3CN(Cc4ccco4)CSC3=C2C#N)cc1 (stereo not shown)	33.6%
Fc1ccccc1-n1cc(-c2ccccc2)nc1S	45.3%
CCCCCCc1cc2cc(C#N)c(=O)oc2cc1O	67.5%
COc1ccc(C(=O)/C=C/c2ccco2)cc1	60.2%
COc1ccc(OC)c(C2C3=C(O)CCCC3=NC(C)=C2C(=O)Nc2ccccn2)c1 (stereo not shown)	-8.82%
CC1CCc2c(sc(NC(=O)C(C)Oc3cccc(Cl)c3)c2C(N)=O)C1 (stereo not shown)	2.45%
COc1ccc(C2CC(=O)N3CN(CCCc4ccccc4)CSC3=C2C#N)cc1OC (stereo not shown)	30.5%
Cn1cc(Br)c(C(=O)Nc2sc3c(c2C(N)=O)CCC3)n1	1.02%
NC(=O)c1c(NC(=O)C23CC4CC(CC(C4)C2)C3)sc2c1CCCCC2	52.3%
CCN1CCN(C(=O)CS(=O)(=O)Cc2nc(-c3ccc(C)cc3)oc2C)CC1	-3.7%
CCCCN(CC)C(=O)c1cc2cc3cc(OC)ccc3nc2s1	-1.55%
COc1cccc(C2CC(=O)N3CN(Cc4ccco4)CSC3=C2C#N)c1OC (stereo not shown)	18.7%
O=C(NCc1ccc(F)cc1)c1noc2c1CCc1ccccc1-2	-9.28%
Cc1cc(C(F)(F)F)c(C#N)c(SCc2ccccc2)n1	2.23%
O=C1NC(=O)/C(=C/c2ccc(-c3ccc(O)c(C(=O)O)c3)o2)S1	64.8%
COc1ccc2cc3cc(C(=O)NCCN(C)C)oc3nc2c1	-1.54%
COc1ccc(S(=O)(=O)N2CCSC2c2ccccc2)cc1 (stereo not shown)	3.19%
N#Cc1c(-c2ccccc2)cc(-c2ccccc2)c(C#N)c1N	0.716%
CC(=O)c1c(C)nc(S)c(C#N)c1-c1ccccc1	39.2%
NC(=O)c1ccc(-n2nnnc2SCc2ccc(C(=O)O)cc2)cc1	3.05%
COCCOC(=O)N/C=C\c1nc(O)c2ccccc2n1	-4.65%
Cc1cccc(NC(=O)COc2ccc(C)cc2C)c1	-2.32%
CN1C2CCC1CC(N1CCN(Cc3ccccc3)CC1)C2 (stereo not shown)	-1.5%
CCSc1nc(-c2ccc(OC)cc2)cc(C(F)(F)F)c1C#N	-1.4%
CCOc1ccc(-c2cn3ncsc3n2)cc1	2.41%

Structure (SMILES)	% Inhibition @ 10 uM
Cc1ccc(CNc2nc3ccccc3c3nc(-c4ccncc4)nn23)cc1	0.981%
Cc1ccc2c(c1)c1nnc(S)nc1n2Cc1ccccc1	3.73%
CN(C)CCN(Cc1ccccc1)c1ncnc2onc(-c3ccc(F)cc3)c12	-2.52%
Cc1ccc(-c2cc(NC(=O)COc3ccc(C(C)C)cc3)on2)cc1	-1.47%
COc1ccc2c(c1)cc1c(=O)n(CC(=O)NCc3cccc(OC)c3OC)nc(C)n12	99.1%
CCOC(=O)C1=C(CN2CCC3(CC2)OCCO3)NC(=O)NC1c1cccc(OC)c1OC (stereo not shown)	93%
CS(=O)(=O)N(CC(=O)Nc1ccc2c(c1)OCCO2)c1cccc(F)c1	69.8%
COc1cccc(C(=O)Nc2ccc(C(C)C)cc2)c1	-1.25%
Cc1nc(S)c(C#N)c(C)c1C(=O)Nc1ccccc1	2.01%
COc1ccc(Br)cc1C1CC(=O)N2CN(Cc3ccccc3)CSC2=C1C#N (stereo not shown)	60.8%
COCc1c(C#N)c(S)nc(C)c1[N+](=O)[O-]	30.8%
COc1ccc(-c2cc(-c3ccccc3)nc3sc(C(N)=O)c(N)c23)cc1	76%
CCOc1cc(-c2cc(-c3ccc(N)cc3)nc(N)c2C#N)ccc1O	3.26%
Cn1c(=O)c2nc(-c3ccccc3)c(-c3ccccc3)nc2n(C)c1=O	4.03%
COc1ccc(CN2CSC3=C(C#N)C(c4ccc(C)cc4)CC(=O)N3C2)cc1 (stereo not shown)	43.8%
CCCc1nc(N)c(C#N)c(-c2ccccc2)c1CC	-0.631%
Cc1ccc2nc3c(cc(C(=O)NCC4CCCO4)c(=N)n3C3CCCCC3)c(=O)n2c1 (stereo not shown)	3.6%
COc1cc2c(CC(=O)Nc3ccccc3)c(O)c(C)c(NCc3ccccc3)c2cc1OC	13.4%
O=C1N=C(N2CCN(C3=NC(=O)/C(=C\c4cccc(O)c4)S3)CC2)S/C1=C\c1cccc(O)c1	6%
CCc1c(C#N)c(S)nc(C)c1C(=O)Nc1ccccc1	55%
CCOc1cccc(-n2cc(-c3ccccc3)nc2S)c1	42.6%
CCOc1cc(/C=C2/NC(=O)N(CC(=O)Nc3cccc(C)c3)C2=O)cc(Cl)c1O	2.44%
COc1cccc(/C=C2/SC(=O)N(CC(=O)Nc3ccc(C)cc3)C2=O)c1O	30.1%
CCOc1ccc(-c2cn(-c3ccccc3F)c(S)n2)cc1	56.2%
CC1CCN(S(=O)(=O)c2ccc(NC(=O)C(C)(C)C)cc2)CC1	-6.17%
